# According to PubChem BioAssay (EPA / NIEHS):
# Records with an inconclusive call do not appear. Calls of active or inactive are those of the source. How the source made its calls: active means hit-call score of the fitted dose curve at least 0.9, where 1 is the maximum; inconclusive means response in the unintended direction; inactive means score below 0.9.
# Assays:
# [1] = molecular target: Estrogen receptor (Homo sapiens) (UniProt P03372); experiment: NVS_NR_hER: NovaScreen (NVS) Nuclear Receptor Binding Assay for human Estrogen Receptor (ER) (AID 2283348)
# Procedure, shortened: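 Radiodetection of ligand displacement in a lysate-based, cell-free format using MCF7 extracts, read at 18 hours. Duplicate 25 uM primary testing, then concentration series for actives.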
# [2] = molecular target: Estrogen receptor (Homo sapiens) (UniProt P03372); experiment: OT_ER_ERaERa_1440: Odyssey Thera (OT) 24-hour HEK293T Protein-Complementation Assay for Estrogen Receptor-alpha/-alpha Homodimer (AID 2283349);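 further: hits raise fluorescence above DMSO for agonists and antagonists alike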
# Procedure, shortened: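 Stably transfected HEK293T; ERα LBD homodimer PCA. 24 h dosing, fluorescence intensity read, gain-of-signal vs DMSO.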
# [3] = molecular target: Estrogen receptor (Homo sapiens) (UniProt P03372); experiment: OT_ER_ERaERa_0480: Odyssey Thera (OT) 8-hour HEK293T Protein-Complementation Assay for Estrogen Receptor-alpha/-alpha Homodimer (AID 2283351);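 further: rise in fluorescence from reassembled reporter fragments on ERα LBD homodimer in nucleus or whole cell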
# Procedure, shortened: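 Measures ERα LBD (aa 310-547) homodimer complementation in stably transfected HEK293T at 8 h post-dose, with fluorescence intensity quantified on a laser scanning cytometer relative to DMSO controls.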
# [4] = molecular target: Estrogen receptor (Homo sapiens) + Estrogen receptor beta (Homo sapiens) (UniProt P03372+Q92731); experiment: OT_ER_ERaERb_0480: Odyssey Thera (OT) 8-hour HEK293T Protein-Complementation Assay for Estrogen Receptor-alpha/-beta Heterodimer (AID 2283352)
# Procedure, shortened: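 Fluorescence intensity readout from a protein-fragment complementation reporter in HEK293T; ER-alpha/ER-beta LBD heterodimer. Dosing 8 h. Gain-of-signal fit relative to DMSO negative control; laser scanning cytometry of whole-well cell population.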
# [5] = molecular target: chimpanzee Androgen Receptor (AR), AR (gene 747460) (UniProt O97775); experiment: NVS_NR_cAR: NovaScreen (NVS) Nuclear Receptor Binding Assay for chimpanzee Androgen Receptor (AR) (AID 2283346);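 further: radioligand displacement from AR measured by scintillation counting in a cell-free assay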
# Procedure, shortened: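 Cell-free radioligand displacement using receptor protein extracted from Sf9/Sf21 cells; bound radioligand measured by scintillation counting 72 hours after chemical dosing. Loss of signal versus DMSO baseline indicates binding; primary screen single-concentration in duplicate at 25 uM, actives followed in concentration series.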
# [6] = molecular target: Bile acid receptor (Homo sapiens) (UniProt Q96RI1); experiment: NVS_NR_hFXR_Antagonist: NovaScreen (NVS) Nuclear Receptor Binding Assay for human Farnesoid X Receptor Antagonism (FXR) (AID 2283350)
# Procedure, shortened: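 Antagonist-format time-resolved FRET binding assay with extracted human receptor protein, read 1 hour after compound addition. Compounds first screened at 25 uM in duplicate, then actives tested in concentration series, with loss of signal relative to DMSO.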
# Estrogen receptor (Homo sapiens) + Estrogen receptor beta (Homo sapiens), sequence (P03372 whole entry, looked up, the tested form may be a part): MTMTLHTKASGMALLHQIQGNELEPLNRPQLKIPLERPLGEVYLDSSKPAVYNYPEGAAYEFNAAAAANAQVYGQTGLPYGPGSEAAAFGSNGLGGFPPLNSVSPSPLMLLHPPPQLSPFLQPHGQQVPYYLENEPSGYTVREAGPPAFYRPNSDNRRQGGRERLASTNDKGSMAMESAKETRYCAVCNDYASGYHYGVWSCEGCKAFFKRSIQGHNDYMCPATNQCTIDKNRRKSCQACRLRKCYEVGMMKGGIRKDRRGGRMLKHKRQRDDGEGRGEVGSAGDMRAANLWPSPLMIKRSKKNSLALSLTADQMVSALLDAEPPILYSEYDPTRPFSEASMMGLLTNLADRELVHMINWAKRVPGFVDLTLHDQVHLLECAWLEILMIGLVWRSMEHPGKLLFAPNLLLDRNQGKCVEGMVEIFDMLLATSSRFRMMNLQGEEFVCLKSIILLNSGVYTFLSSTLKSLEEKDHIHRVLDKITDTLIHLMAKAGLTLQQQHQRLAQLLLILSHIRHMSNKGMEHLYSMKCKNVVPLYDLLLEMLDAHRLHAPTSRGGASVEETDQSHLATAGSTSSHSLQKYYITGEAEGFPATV
# Estrogen receptor (Homo sapiens) + Estrogen receptor beta (Homo sapiens), sequence (Q92731 whole entry, looked up, the tested form may be a part): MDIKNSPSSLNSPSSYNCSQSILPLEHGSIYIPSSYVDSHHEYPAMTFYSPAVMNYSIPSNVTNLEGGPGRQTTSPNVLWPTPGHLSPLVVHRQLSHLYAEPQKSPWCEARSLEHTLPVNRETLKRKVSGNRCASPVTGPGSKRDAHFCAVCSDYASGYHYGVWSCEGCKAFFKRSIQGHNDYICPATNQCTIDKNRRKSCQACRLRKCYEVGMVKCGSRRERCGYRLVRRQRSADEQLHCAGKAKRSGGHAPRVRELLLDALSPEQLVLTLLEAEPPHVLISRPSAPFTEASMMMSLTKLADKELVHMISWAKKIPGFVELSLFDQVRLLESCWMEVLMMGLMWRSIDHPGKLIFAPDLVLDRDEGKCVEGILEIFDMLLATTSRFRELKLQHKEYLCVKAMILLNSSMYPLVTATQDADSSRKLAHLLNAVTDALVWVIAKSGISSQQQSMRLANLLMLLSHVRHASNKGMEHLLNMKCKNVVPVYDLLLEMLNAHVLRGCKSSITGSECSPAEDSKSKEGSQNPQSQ
# Estrogen receptor (Homo sapiens), sequence (P03372 whole entry, looked up, the tested form may be a part): as the sequence (P03372 whole entry, looked up, the tested form may be a part) above
# chimpanzee Androgen Receptor (AR), AR (gene 747460), sequence (O97775 whole entry, looked up): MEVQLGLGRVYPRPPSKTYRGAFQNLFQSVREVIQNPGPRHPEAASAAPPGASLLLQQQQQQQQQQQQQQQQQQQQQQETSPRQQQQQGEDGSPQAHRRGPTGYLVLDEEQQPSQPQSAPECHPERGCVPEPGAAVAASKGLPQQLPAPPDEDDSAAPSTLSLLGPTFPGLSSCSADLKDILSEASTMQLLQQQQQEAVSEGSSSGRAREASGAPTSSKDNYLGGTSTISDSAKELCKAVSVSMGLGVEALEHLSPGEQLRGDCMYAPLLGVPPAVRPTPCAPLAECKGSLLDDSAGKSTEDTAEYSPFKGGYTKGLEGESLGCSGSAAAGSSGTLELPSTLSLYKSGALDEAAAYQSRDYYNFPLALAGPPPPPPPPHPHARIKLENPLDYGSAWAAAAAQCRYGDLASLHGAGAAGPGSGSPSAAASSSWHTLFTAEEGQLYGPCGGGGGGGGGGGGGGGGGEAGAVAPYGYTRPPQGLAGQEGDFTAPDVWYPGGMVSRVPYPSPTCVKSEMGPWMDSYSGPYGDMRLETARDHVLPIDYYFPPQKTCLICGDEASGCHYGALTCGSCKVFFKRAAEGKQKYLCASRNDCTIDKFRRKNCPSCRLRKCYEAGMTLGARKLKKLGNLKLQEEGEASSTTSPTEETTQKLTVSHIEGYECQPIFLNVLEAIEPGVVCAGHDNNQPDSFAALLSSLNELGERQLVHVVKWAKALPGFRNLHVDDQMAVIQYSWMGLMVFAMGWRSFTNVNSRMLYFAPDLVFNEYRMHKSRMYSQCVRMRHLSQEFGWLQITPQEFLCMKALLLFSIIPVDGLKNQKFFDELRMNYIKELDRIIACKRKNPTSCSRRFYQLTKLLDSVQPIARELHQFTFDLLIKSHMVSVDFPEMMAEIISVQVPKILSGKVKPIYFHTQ
# Bile acid receptor (Homo sapiens), sequence (Q96RI1 whole entry, looked up): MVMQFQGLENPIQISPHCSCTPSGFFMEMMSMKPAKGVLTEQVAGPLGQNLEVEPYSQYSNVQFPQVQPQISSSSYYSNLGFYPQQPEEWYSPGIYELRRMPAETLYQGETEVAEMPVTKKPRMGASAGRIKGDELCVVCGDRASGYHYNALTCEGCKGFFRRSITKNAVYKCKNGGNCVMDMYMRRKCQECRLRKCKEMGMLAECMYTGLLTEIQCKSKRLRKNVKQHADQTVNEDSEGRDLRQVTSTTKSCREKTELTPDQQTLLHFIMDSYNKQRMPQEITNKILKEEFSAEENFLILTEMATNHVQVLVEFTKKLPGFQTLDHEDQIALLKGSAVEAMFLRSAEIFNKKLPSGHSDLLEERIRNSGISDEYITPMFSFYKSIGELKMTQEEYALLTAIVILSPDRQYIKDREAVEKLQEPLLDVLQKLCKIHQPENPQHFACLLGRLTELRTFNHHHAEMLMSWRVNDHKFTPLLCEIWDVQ
smiles,measurement,setting,value
Cc1ccc(O)c(C)c1,outcome,[1],inactive
same,outcome,[2],inactive
same,outcome,[3],inactive
same,outcome,[4],inactive
CN(C)c1nc(=O)n(C2CCCCC2)c(=O)n1C,outcome,[2],inactive
same,outcome,[3],inactive
O=C(O)C(F)(F)C(F)(F)C(F)(F)C(F)(F)C(F)(F)F,outcome,[5],inactive
same,outcome,[2],inactive
same,outcome,[3],inactive
same,outcome,[4],inactive
ClC1=C(Cl)[C@]2(Cl)[C@@H]3[C@H]4C[C@H]([C@@H]5O[C@H]45)[C@@H]3[C@@]1(Cl)C2(Cl)Cl,outcome,[1],inactive
same,outcome,[2],inactive
same,outcome,[3],inactive
CCOP(=S)(OCC)SCSC(C)(C)C,outcome,[2],inactive
same,outcome,[3],inactive
O=C(N[C@H]1CN2CCC1CC2)c1cc2ccoc2cn1,outcome,[2],inactive
same,outcome,[3],inactive
same,outcome,[4],inactive
Clc1ccc(Cl)cc1,outcome,[2],inactive
same,outcome,[3],inactive
same,outcome,[4],inactive
Cc1cccc(C)c1N,outcome,[2],inactive
same,outcome,[3],inactive
same,outcome,[4],inactive
CC#Cc1cc(C)nc(Nc2ccccc2)n1,outcome,[2],inactive
same,outcome,[3],inactive
same,outcome,[4],inactive
Cc1ccccc1[N+](=O)[O-],outcome,[2],inactive
same,outcome,[3],inactive
CCCCCCOC(=O)c1ccccc1C(=O)OCCCCCC,outcome,[2],inactive
same,outcome,[3],inactive
Clc1ccc(C(Cl)(Cl)Cl)cc1,outcome,[2],inactive
same,outcome,[6],inactive
same,outcome,[3],inactive
CCC(C)c1cc([N+](=O)[O-])cc([N+](=O)[O-])c1O (stereo not drawn),outcome,[2],inactive
same,outcome,[3],inactive
same,outcome,[4],inactive
CN(C)CCO,outcome,[2],inactive
same,outcome,[3],inactive
same,outcome,[4],inactive
C=CC(N)=O,outcome,[2],inactive
same,outcome,[3],inactive
Cc1ccccc1O,outcome,[2],inactive
same,outcome,[3],inactive
same,outcome,[4],inactive
Sc1ccccc1,outcome,[2],inactive
same,outcome,[3],inactive
ClC1=C(Cl)[C@]2(Cl)[C@@H]3[C@@H]4C[C@@H]([C@H]5O[C@@H]45)[C@@H]3[C@@]1(Cl)C2(Cl)Cl,outcome,[1],inactive
same,outcome,[2],inactive
same,outcome,[3],inactive
CC(C)C(=O)OCC(C)(C)C(OC(=O)C(C)C)C(C)C (stereo not drawn),outcome,[2],inactive
same,outcome,[4],inactive
Cc1cccc([N+](=O)[O-])c1,outcome,[1],inactive
same,outcome,[2],inactive
same,outcome,[3],inactive
O=C(NC(=O)c1c(F)cccc1F)Nc1cc(Cl)c(OC(F)(F)C(F)F)c(Cl)c1,outcome,[2],inactive
same,outcome,[3],inactive
same,outcome,[4],inactive
Nc1ccc(-c2ccc(N)cc2)cc1,AC50,[5],19.9 µM (active)
same,outcome,[1],inactive
same,outcome,[2],inactive
same,outcome,[3],inactive
same,outcome,[4],inactive
COc1ccc(O)c(C(C)(C)C)c1,AC50,[5],27.7 µM (active)
same,outcome,[1],inactive
same,outcome,[2],inactive
same,outcome,[3],inactive
same,AC50,[4],50 µM (active)
OCC(O)CO,outcome,[2],inactive
same,outcome,[3],inactive
same,outcome,[4],inactive
C=CC(=O)NCNC(=O)C=C,outcome,[1],inactive
same,outcome,[2],inactive
same,outcome,[3],inactive
same,outcome,[4],inactive
c1ccc(-c2ccccc2)cc1,outcome,[1],inactive
same,outcome,[2],inactive
same,outcome,[3],inactive
same,outcome,[4],inactive
N#Cc1ccc(N(CC(N)=O)CC(F)(F)F)cc1C(F)(F)F,AC50,[5],0.0178 µM (active)
same,outcome,[2],inactive
same,outcome,[3],inactive
same,outcome,[4],inactive
O=C(NC(=O)c1cc(F)c(F)cc1Cl)Nc1cc(F)ccc1N1CCC(C(=O)O)CC1,outcome,[2],inactive
same,outcome,[3],inactive
O=S(=O)(O)C(F)(F)C(F)(F)C(F)(F)C(F)(F)F,outcome,[2],inactive
CCSC(=O)N(CC)C1CCCCC1,outcome,[2],inactive
same,outcome,[3],inactive
